Screening data as filed in PubChem BioAssay.
NPC1 prom act = activators of NPC1 promoter; 320,000 compounds, 2.4% hits; Potency, µM (doses to about 9.22 µM), inactives show at the top dose activation, usual class: activators; Huh7 NPC1 promoter luciferase reporter, 24 h; AID 485313; further: % of control where 0% means no effect; nearly all actives have a fitted effect of over 60% in size
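Compounds in DMSO were transferred onto Huh7 NPC1-luciferase reporter cells pre-incubated 2 h; after 24 h at 37 °C, Amplite reagent was dispensed and luminescence recorded 10 min later.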
FLuc modulator = inhibits or activates purified firefly luciferase, miR-21 counter-screen. P08659. purified FLuc, Km substrates, luminescence inhibition. Potency, µM (highest dose often 57.5 µM), inactives show top-dose activity change, negative = inhibition, actives largely listed as inhibitors. 360,000 compounds, 6.9% hits;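 further: plate controls were vehicle for no effect and reference inhibitor for full effect; nearly all actives have a fitted effect of over 55% in size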
Target sequence (P08659 whole entry, looked up): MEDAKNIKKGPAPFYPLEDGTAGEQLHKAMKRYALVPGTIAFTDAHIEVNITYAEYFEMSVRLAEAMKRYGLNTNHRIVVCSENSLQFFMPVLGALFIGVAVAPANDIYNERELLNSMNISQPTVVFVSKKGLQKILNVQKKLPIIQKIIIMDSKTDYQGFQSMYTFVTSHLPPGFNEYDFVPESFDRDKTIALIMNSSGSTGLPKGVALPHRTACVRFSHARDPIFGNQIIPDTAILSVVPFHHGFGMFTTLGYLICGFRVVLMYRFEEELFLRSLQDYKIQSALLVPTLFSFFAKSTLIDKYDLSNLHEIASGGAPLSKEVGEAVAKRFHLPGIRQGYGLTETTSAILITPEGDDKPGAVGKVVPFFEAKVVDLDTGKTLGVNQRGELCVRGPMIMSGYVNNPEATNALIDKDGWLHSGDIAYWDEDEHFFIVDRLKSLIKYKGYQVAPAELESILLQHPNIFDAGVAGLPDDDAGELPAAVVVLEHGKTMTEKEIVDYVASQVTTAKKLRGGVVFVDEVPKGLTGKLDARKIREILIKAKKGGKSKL
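Purified P. pyralis luciferase, 10 nM final, with Km-level 10 uM D-luciferin and 10 uM ATP in 50 mM Tris acetate pH 7.5, 10 mM Mg acetate, 0.01% Tween-20, 0.05% BSA; 6-point qHTS titration about 60 µM downward; luminescence read.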
ELG1 genotox = genotoxicity induction in ELG1-luciferase HEK293T cells | 330,000 compounds, 1.3% hits | Potency, µM (top dose mostly 46 µM), inactives show at the highest dose activity change, positive = activation, actives largely listed as activators | AID 504466 | HEK293T ELG1-luciferase reporter, luminescence, 16 h; further: % of control where 0% means no effect; nearly all actives have a fitted effect of over 60% in size
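Reporter readout depends on ELG1 protein level, which increases with genetic stress. After 16 hr compound exposure at 37 °C, luciferase activity was quantified using ONE-Glo.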
ELG1 DNA repair = inhibitors of ELG1-dependent DNA repair in HEK293T cells; 330,000 compounds, 2.3% hits; HEK293T ELG1-luciferase reporter, luminescence, 16 h; DNA damage induced by 5-fluorouridine; Potency, µM (top dose mostly 46.1 µM), inactives show top-dose activity change, negative = inhibition, hits mostly inhibitors; further: on the % scale 0 is the no-effect control and ±100 the full control effect; nearly all actives have a fitted effect of over 55% in size
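Luminescence from the luciferase reporter, measured 30 min after ONE-Glo reagent at room temperature, was the read-out. Beforehand, 2,000 cells per well were exposed for 16 hr at 37 °C to 5-fluorouridine together with compound or vehicle.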
Rab9 promoter act = activates the Rab9 promoter; AID 485297; 320,000 compounds, 2.8% hits; Potency, µM (doses to about 9.22 µM), without a hit: at the highest dose activation, negative = inhibition, most hits filed as activators; Huh7 Rab9 promoter-luciferase reporter, luminescence, 24 h; further: % of control where 0% means no effect; nearly all actives have a fitted effect of over 60% in size
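Using Huh7 cells stably transfected with Rab9 promoter–luciferase, compounds were incubated 24 h at 37 °C, 5% CO2; luciferase luminescence was read 10 min after reagent addition.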
SMN2 splice enh = increases expression of the SMN2 splice variant. HEK293 SMN2-luciferase splicing reporter, luminescence, 30-36 h. Potency, µM (doses to about 46.1 µM), for inactives: at the highest dose activity change, positive = activation, hits mostly activators. 210,000 compounds, 2.8% hits. AID 1458; further: % of control where 0% means no effect; nearly all actives have a fitted effect of over 55% in size
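qHTS luciferase splicing reporter: luminescence rises when SMN2 exon 7 is included in transfected HEK293 cells. Compound exposure lasted 30-36 h at 37C, with 4.5 mM final sodium butyrate as control, followed by a ONE-Glo read.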
* marks the source's active call; other numbers are inactive results; ? = inconclusive; . = no result given; [ ] = another dose, or the depositor's remark. Compounds with a hit are over-represented: about 9.2% of the library has one in this group of screens. The call rests on the fitted dose curve; in most records, active means well fitted curve in the direction sought with a large enough effect; inconclusive means small, poorly fitted or top-dose-only effect, or another doubt; inactive means no such curve, though single readings can be large; an effect the other way counts as inactive or inconclusive. Potency means the concentration at half of the fitted maximal effect.

SMILES | NPC1 prom act | FLuc modulator | ELG1 genotox | ELG1 DNA repair | Rab9 promoter act | SMN2 splice enh
Cc1ccccc1NC(=O)c1ccc2c(c1)N(C)CCS2 | ? | 11µM* | ? | ? | ? | .
Cc1ccc(C=C2C(=O)c3ccccc3C2=O)s1 | 1% | 0.85µM* | ? | 0% | 9% | 16%
O=C(Nc1ccc2[nH]c(=S)sc2c1)c1ccccc1 | 2.8µM* | ? | ? | ? | ? | 11µM*
CCOC(=O)c1cc(-c2ccc(OC)cc2)n[nH]1 | ? | 17µM* | ? | ? | ? | .
Cc1csc(NC(=O)c2ccccc2[N+](=O)[O-])n1 | -1% | 2% | 4% | 9% | 4% | -5%
Cc1c(C2=CCN(S(=O)(=O)c3ccc(Cl)cc3)CC2)c2ccccc2n1CC(=O)N1CCCC1 | . | -5% | . | . | . | -4%
Cc1ccc([N+](=O)[O-])cc1S(=O)(=O)Nc1ccc(-c2ccc(N3CCOCC3)nn2)cc1 | 3% | ? | 3% | 16% | 2% | .
O=C(N/N=C/c1cccs1)c1cc(-c2ccncc2)nc2ccccc12 | -8% | ? | 5% | -22% | -16% | -22%
CCc1ccc(/C=N/NC(=O)c2nnn(-c3nonc3N)c2C(C)C)cc1 | -5% | 2.4µM* | 5% | 9% | -7% | .
O=C1Nc2ccccc2/C1=N\N=C\c1ccc(O)c(O)c1 | -5% | 24µM* | ? | ? | -15% | .
CCOc1ccc(-c2csc(/C(C#N)=C\c3ccc(O)c([N+](=O)[O-])c3)n2)cc1 | -5% | 4.3µM* | -10% | 13µM* | -2% | -93%
CCc1ccc(NC(=O)CN2CCCN(Cc3cccc(Cl)c3)S2(=O)=O)cc1 | . | -1% | . | . | . | .
CN(C)c1ccc(Nc2nc(N)c([N+](=O)[O-])c(N3CCOCC3)n2)cc1 | -3% | ? | -7% | 16µM* | 5% | 7%
CC1CCN(C(=O)C2CCN(c3ncnc4c3nc3n4CCCCC3)CC2)CC1 | -3% | -2% | -8% | -3% | 0% | .
CCCCc1nc2c(c3c1C[C@H](C)OC3)CN(S(=O)(=O)c1ccc(C#N)cc1)CC2 | . | . | . | . | . | -5%[9.22 µM]
CC(C)NC(=O)N(C)C[C@H]1Oc2c(NC(=O)Nc3ccccc3)cccc2C(=O)N([C@H](C)CO)C[C@@H]1C | . | . | -1% | -8% | . | .
O=C(NNC(=O)c1cc2ccccc2o1)c1ccc(F)cc1 | 0% | 17µM* | 11% | ? | 1% | .
CC(C)(C)OC(=O)N[C@@H](COCc1ccccc1)C(=O)N[C@@H](CO)[C@H](O)[C@@H]1C[C@@H]1C(=O)NC1CCCCC1 | 0% | 5% | 3% | -1% | 2% | .
CCOc1ccc(/C=C2\SC(=S)N(CCC(=O)Nc3ccc(C(=O)O)cc3)C2=O)cc1 | 3% | 2.7µM* | 13% | ? | -8% | .
Cn1c(NC(=O)/C=C/c2ccco2)cc(=O)n(C)c1=O | 15% | ? | 8% | ? | 26% | -3%
Cn1c(Cc2cccs2)nnc1SCC(=O)N1CCCc2ccccc21 | -3% | 12% | -2% | ? | 2% | -13%
COC(=O)[C@@]1(C)[C@H]2C(=O)N(Cc3ccccc3)C(=O)[C@H]2[C@H]2CN=C(SCC(=O)c3ccccc3)N21 | . | . | 7% | ? | . | .
O=C(NNC(=S)NC(=O)c1ccccc1)c1ccc(O)cc1 | -3% | 3% | -8% | 0% | -2% | .
CCC(C)NC(=O)c1cn(CC)c2cc(N3CCN(C(=O)c4ccco4)CC3)c(F)cc2c1=O (stereo not given) | -8% | -3% | -12% | 21µM* | -2% | .
COc1cccc(/C=N/Nc2nc(-c3cccnc3)nc3ccccc23)c1 | 3% | 1.5µM* | 4% | ? | 13% | .
SMILES | NPC1 prom act | FLuc modulator | ELG1 genotox | ELG1 DNA repair | Rab9 promoter act | SMN2 splice enh
CCCCOCc1cc(CN2CCN(c3cccc(Cl)c3)CC2)c(O)c2ncccc12 | . | 1% | . | . | . | 22%
CCOC(=O)Cc1c(C)nc2c(-c3cccc(Br)c3)c[nH]n2c1=O | 2% | 21µM* | -11% | 16µM* | 1% | -88%
COc1ccc(CCNC(=O)c2ccc(Cn3c(=O)c4ccccc4n(Cc4ccc(C)cc4)c3=O)cc2)cc1OC | . | 3% | . | . | . | -6%
CCOC(=O)N1CCC(N2Cc3cccc(C(=O)NCc4ccccn4)c3C2=O)CC1 | 0% | 2% | -1% | 1% | -1% | 12%
COc1cc(/C=C2\SC(=O)N(CCNC(=O)c3c(C)noc3C)C2=O)cc(OC)c1OC | . | . | -1% | 18µM* | . | .
Cc1ccccc1OCC(=O)Nc1cccc(C(=O)O)c1 | ? | 0.095µM* | -15% | ? | ? | 1.6µM*
Cc1cccc(OCC(=O)OCC(=O)Nc2sccc2C(N)=O)c1 | . | . | 0% | 5% | . | .
O=C(NC(=S)Nc1ccc2nc[nH]c2c1)c1ccccc1 | 2.8µM* | ? | ? | ? | 4µM* | .
Cc1cc(C)cc(N2C(=O)CSC23C(=O)N(Cc2c(F)cccc2Cl)c2ccccc23)c1 (stereo not given) | . | -11% | . | . | . | .
CCOC(=O)c1sc(NC(=O)CC(C)c2ccccc2)nc1C (stereo not given) | -20% | -2% | -4% | ? | -5% | .
COc1ccc(NC(=O)C2CC(=O)N(CCc3ccc(Cl)cc3)C2)cc1 (stereo not given) | -2% | 1% | -13% | -12% | 10% | .
O=C(Cc1cn2ccsc2n1)OCc1ccccc1 | 8% | -28% | ? | ? | 15% | 23%
COc1ccc(/C=N/OCC(=O)Nc2nc3ccccc3s2)cc1OC | 0% | -17% | 4% | -4% | -8% | -25%
C[C@H]1CN([C@@H](C)CO)C(=O)c2cc(NC(=O)c3ccncc3)ccc2O[C@H]1CN(C)Cc1ccc(C(=O)O)cc1 | . | . | 3% | 12% | . | .
O=C(N/N=C/c1cccs1)c1c[nH]c2ccccc12 | 3.2µM* | 6µM* | ? | ? | 2.8µM* | 11µM*
O=[N+]([O-])c1ccc(O)c(/C=N/n2cnc3ccccc32)c1 | 6% | 27µM* | -10% | 21µM* | -3% | -48%
NS(=O)(=O)c1ccc(NC(=O)COC(=O)COc2cccc(C(F)(F)F)c2)cc1 | -7% | 13µM* | 0% | 0% | -4% | .
Cc1ccccc1NC(=O)N1CCC(CN2CCCC2)CC1 | . | 4% | . | . | . | .
